# Screening data as filed in PubChem.
# PfGluPho inh: PfG6PD enzyme inhibitors, primary screen, biochemical, fluorescence intensity, uHTS | PfGluPho enzyme, NADPH resazurin-diaphorase fluorescence | inhibition, % at 20 µM | 0.78% of 350,000 active | AID 504690, 2011;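 active means inhibition reaching at least a set limit at 20 µM in the primary screen, cut at about 59% in these data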;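 further: 0% = DMSO wells with substrate and 100% = DMSO wells lacking glucose-6-phosphate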
# M18AAP inhibitor: PfM18AAP inhibitors, malaria aminopeptidase, primary screen, biochemical, QFRET, recombinant enzyme; inhibition, % at 7.35 µM; 1.2% of 290,000 active; AID 1822, 2009; H-Glu-NHMec fluorogenic cleavage;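 active means inhibition above the campaign mean inhibition over all tested compounds plus 3 SD, cut at about 28% in these data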;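 further: 0% = plate median of test compound wells and 100% = 2 mM ZnCl2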
# MBD2 inh: inhibitors of MBD2 binding to methylated DNA, primary screen, biochemical, TR-FRET, DNA-binding domain, human; Methyl-CpG-binding domain protein 2 (Homo sapiens), Q9UBB5; MBD2 binding to methylated oligonucleotide; inhibition, % at 4.4 µM; 0.31% of 370,000 active; AID 686964, 2013; in the data active means inhibition above about 13%
# Target sequence (Q9UBB5 whole entry, looked up, the tested form may be a part): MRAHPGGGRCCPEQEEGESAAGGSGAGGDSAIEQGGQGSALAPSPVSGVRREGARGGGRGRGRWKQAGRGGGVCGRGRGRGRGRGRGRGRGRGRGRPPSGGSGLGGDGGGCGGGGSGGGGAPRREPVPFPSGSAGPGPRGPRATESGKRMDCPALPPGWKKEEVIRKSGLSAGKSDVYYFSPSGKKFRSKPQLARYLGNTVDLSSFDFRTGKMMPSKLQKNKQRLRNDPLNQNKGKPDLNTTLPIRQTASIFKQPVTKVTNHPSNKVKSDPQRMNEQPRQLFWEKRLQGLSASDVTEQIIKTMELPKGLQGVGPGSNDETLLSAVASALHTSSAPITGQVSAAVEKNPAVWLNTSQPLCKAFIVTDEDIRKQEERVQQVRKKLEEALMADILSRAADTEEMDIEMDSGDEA
# PRMT1 FP inh: PRMT1 methyltransferase inhibitors, primary screen, biochemical, fluorescence polarization | inhibition, % at 2.79 µM | 1.3% of 370,000 active | Protein arginine N-methyltransferase 1 (Homo sapiens), Q99873 | recombinant PRMT1, activity-based probe fluorescence polarization;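 active means inhibition above about 21% made by adding two undisclosed values, limit read from the data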
# UHRF1 MBD2 ctr: UHRF1 methylated DNA binding inhibitors, primary screen, counter-screen for MBD2 inhibitor project, biochemical, TR-FRET, human UHRF1, single concentration. 0.75% of 370,000 active. inhibition, % at 4.4 µM. UHRF1 binding to methylated oligo. E3 ubiquitin-protein ligase UHRF1 (Homo sapiens), Q96T88; in the data active means inhibition above about 21%;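 further: UHRF1 SRA domain binding a hemimethylated CpG hairpin DNA probe; 0% = median of test compound wells and 100% = reference inhibitor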
# Active calls of the source: *; . = no result shown. Only some compounds are listed: those with a hit (about 3.3% of all), similar ones and a draw of the others.
SMILES,PfGluPho inh,M18AAP inhibitor,MBD2 inh,PRMT1 FP inh,UHRF1 MBD2 ctr
O=C(CSc1nnnn1C1CCCCC1)Nc1ccc(F)cc1,-7,1,4,-1,0
COc1ccc(CN2CC(=O)N3[C@H]4c5cc(C)ccc5OC[C@@H]4[C@H](c4ccccc4)[C@]3(C)C2=O)cc1,8,.,1,22*,4
CC(C)=CCC/C(C)=C/CN1C(=O)N(c2ccc(F)cc2)[C@H]2C[C@@H](c3ccccc3)[C@@H](C)[C@@H](C(=O)N3CCOCC3)C[C@H]21,.,.,-5,1,-3
C=CCN(CC=C)C(=S)Nc1ccc2nsnc2c1,7,1,-3,28*,12
O=C1C(Cl)=C(Nc2ccccc2O)C(=O)N1c1ccccc1,44,46*,-2,22*,-2
C=CCn1c(NC(=O)c2ccccc2Cl)c(C#N)c2nc3ccccc3nc21,9,17,18*,0,13
CC(C)CNC(=S)NNC(=O)CC(C)O (stereo not drawn),-4,35*,3,-2,-1
Cc1ccc2[nH]c(=O)c(CN(Cc3ccco3)C(=O)c3cccs3)cc2c1,.,-8,.,.,.
COc1ccc(NC(=S)Nc2ccc3nc(C)c(C)nc3c2)cc1,12,0,2,1,0
CC(NC(=O)CSC1=NCCS1)c1ccccc1 (stereo not drawn),-11,3,0,3,6
O=C(N/N=C/c1ccc(-c2ccccc2C(=O)O)o1)c1cccs1,-13,13,-2,6,23*
COc1ccc(/C=N/NC(=S)Nc2ccccc2)cc1,-5,31*,2,5,0
Fc1cccc2sc(Nc3nc4c(F)cccc4s3)nc12,-4,-4,-1,0,-1
Cc1cc(Oc2ccc(C#N)cc2)nc(N2CCOCC2)n1,32,-9,11,1,21*
Nc1cccc(Nc2ccccc2)c1,5,9,-4,-5,-3
Cc1cccc(N=C2NC(=O)S/C2=C\c2ccco2)c1,-3,6,-6,21*,-3
Cc1ccc(-c2ccc(CCC(=O)O)n2-c2cccc(C(=O)O)c2)cc1,-4,11,2,8,-1
Cc1cccc(C(=O)NNC(=O)c2ccc(Br)cc2)c1,-36,2,11,5,21*
CCn1c(/C=C/N(C(C)=O)c2ccccc2)[n+](CC)c2ccc(Cl)cc21,1,5,-5,2,-3
CC1=CC(=O)c2c(O)ccc(O)c2C1=O,.,35*,.,.,.
Cc1ccc(S(=O)(=O)Cc2ccc(C(=O)OCc3ccccc3)cc2)cc1,-3,-4,2,1,4
O=C1CSC(=S)N1c1ccc(F)c(Cl)c1,-13,28*,-3,1,1
Cc1ccccc1OCCN(C#N)c1nc(N(C)C)nc(N(C)C)n1,12,-1,5,6,1
C#CC[N+]1(CC#Cc2ccccc2)CCCCC1,-12,1,3,-4,38*
Cc1oc(-c2cccs2)nc1CS(=O)CC(=O)NCCc1ccccc1 (stereo not drawn),1,3,5,22*,2
SMILES,PfGluPho inh,M18AAP inhibitor,MBD2 inh,PRMT1 FP inh,UHRF1 MBD2 ctr
Cc1cc(C)nc(SCC(=O)NC2=NN=C(c3ccc(Br)cc3)CS2)n1,47,-1,-7,13,-1
Cc1ccc(-c2nc3ccccc3nc2NN)cc1,1,31*,3,22*,0
CC(C)N(CC#CCC(O)(c1ccccc1)c1ccccc1)CCO,-1,-14,-2,-4,26*
CC(C)(C)c1ccc(S(=O)(=O)NCC(=O)N2CCN(c3ncccn3)CC2)cc1,.,.,8,-5,0
CC1(C)C(C(=O)OCC(Cl)(Cl)Cl)N2C(=O)C(NC(=O)Cc3ccccc3)C2S1=O (stereo not drawn),20,17,-2,14,-1
Cc1c(C(c2cccc([N+](=O)[O-])c2O)c2c(C)n(C)n(-c3ccccc3)c2=O)c(=O)n(-c2ccccc2)n1C,-13,-3,-3,3,2
CCc1c(-c2ccccc2)ncn1CCc1ccccc1OC,.,.,0,1,-1
O=C(Nc1ccc(C(=O)O)cc1)/C(=C\c1ccco1)NC(=O)c1ccccc1Cl,13,30*,-6,12,7
CN1CCN(C(=O)c2cc3c(=O)n4ccccc4nc3s2)CC1,4,29*,-3,-2,-5
O=C(C1CCCN1S(=O)(=O)c1ccc([N+](=O)[O-])cc1)N1CCc2ccccc2C1 (stereo not drawn),.,.,2,-2,4
CO/N=C\C(=N\Nc1ccc(OC)cc1)C(=O)c1ccccc1,-4,-9,-6,2,38*
CCOC(=O)c1[nH]c(C)c(C(=O)OCC(=O)NCc2ccc(OC)cc2)c1C,-7,.,1,0,9
CCCc1cc(C(=O)Nc2sc(C)c(C)c2C(=O)OCC)no1,43,35*,2,11,3
O=C(/C=C/c1ccc(Br)cc1)NC(=O)c1ccccc1O,4,-11,-2,2,0
O=C(O)c1cc2ccccc2c2c1C(=O)c1ccccc1-2,3,.,-9,0,-13
O=C(Nc1c(-c2ccc(F)c(F)c2)nc2ncccn12)C1CC1,.,.,-4,0,1
CCc1ccc2nc(Nc3ccc(OC)cc3OC)c(C#N)cc2c1,8,-15,3,-2,22*
COc1ccc(CCC(=O)Nc2cccc(S(=O)(=O)N3CCOCC3)c2)cc1OC,-10,.,-2,3,3
Cc1ccc(Nc2nc(-c3ccccc3)c(CC(=O)O)s2)cc1,11,11,-8,-3,-4
CC(=O)Oc1cccc2c1C(=O)C1CC=CC(OC(C)=O)C1C2=O (stereo not drawn),-373,.,-9,56*,-11
Cc1ccc(S(=O)(=O)N(C)[C@H]2C[C@H]3c4cc(N5CCOCC5)ccc4CCN3C[C@H]2[C@H](C)O)cc1,.,.,2,-1,1
CCc1sc(C(=O)NCCc2ccc(S(N)(=O)=O)cc2)cc1Br,14,3,5,0,21*
O=C(c1cccc(S(=O)(=O)Nc2ccccc2Cl)c1)N1CCN(c2ccccc2O)CC1,-17,.,3,2,21*
Cc1c(Cl)cccc1NC(=O)CSc1sc2c(O)cc(=O)[nH]c2c1C#N,10,4,-1,1,7
COc1ccc(N2CC(C(=O)Nc3ncccc3C)CC2=O)cc1 (stereo not drawn),-17,3,2,4,27*
C[C@H]1[C@@H](OC(=O)Nc2ccccc2F)CC[C@@]23CCCN2C(=O)CCC[C@@H]13,.,.,-4,-2,-1
COc1ccc(-n2nnnc2C(c2cc3ccccc3o2)N2CCN(C/C=C/c3ccccc3)CC2)cc1 (stereo not drawn),.,.,5,-3,23*
